Drawing on PMC7862700, “An all-to-all approach to the identification of sequence-specific readers for epigenetic DNA modifications on cytosine”, this text covers binding signal for seven sequences.

Holding throughout (assay): DAPPL (digital affinity profiling via proximity ligation, sequencing); 10 mM Tris-HCl pH 7.5, 50 mM NaCl, 1 mM DTT, 4% glycerol, room temperature, 30 min; GST-TFs on glutathione beads, 16-mer random dsDNA library, 0.1% formaldehyde crosslink after washing; high values mean tight binding
Details in all cases: protein: recombinant; tags: N-terminal GST; dsDNA, one strand shown

One assay concerns the target T1, FLI1 (Homo sapiens, UniProt Q01543 1-452).
T1 sequence: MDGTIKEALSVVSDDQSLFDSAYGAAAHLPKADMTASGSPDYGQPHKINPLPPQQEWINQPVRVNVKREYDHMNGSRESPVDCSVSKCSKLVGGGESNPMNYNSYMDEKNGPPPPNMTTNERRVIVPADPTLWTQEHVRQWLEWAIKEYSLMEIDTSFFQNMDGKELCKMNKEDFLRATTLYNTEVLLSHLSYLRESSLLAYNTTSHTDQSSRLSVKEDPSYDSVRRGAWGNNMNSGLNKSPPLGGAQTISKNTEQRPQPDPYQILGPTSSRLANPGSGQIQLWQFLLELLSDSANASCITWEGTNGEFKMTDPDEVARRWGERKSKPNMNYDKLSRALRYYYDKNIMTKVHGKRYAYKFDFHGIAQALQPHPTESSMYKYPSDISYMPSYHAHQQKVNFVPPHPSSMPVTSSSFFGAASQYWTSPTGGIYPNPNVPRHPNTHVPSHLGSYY
The essentials:
(§1)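 A tag-only sample was pooled with DNA-barcoded human transcription factors that had been expressed in yeast as GST fusions and captured on glutathione beads. The pools were incubated for 30 min at room temperature with 200 nmole of a random double-stranded 16-mer DNA library in Tris/NaCl/DTT/glycerol buffer, then washed, crosslinked with 0.1% formaldehyde, proximity-ligated (BsaI/T4 ligase, 1 h, 37 °C), PCR-amplified and sequenced on an Illumina NextSeq500. Binding signal is each hexamer's read frequency for a factor divided by its frequency for the tag-only sample.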

For the next assay, the target named is T2, ELK1 (Homo sapiens, UniProt P19419 1-428).
T2 sequence: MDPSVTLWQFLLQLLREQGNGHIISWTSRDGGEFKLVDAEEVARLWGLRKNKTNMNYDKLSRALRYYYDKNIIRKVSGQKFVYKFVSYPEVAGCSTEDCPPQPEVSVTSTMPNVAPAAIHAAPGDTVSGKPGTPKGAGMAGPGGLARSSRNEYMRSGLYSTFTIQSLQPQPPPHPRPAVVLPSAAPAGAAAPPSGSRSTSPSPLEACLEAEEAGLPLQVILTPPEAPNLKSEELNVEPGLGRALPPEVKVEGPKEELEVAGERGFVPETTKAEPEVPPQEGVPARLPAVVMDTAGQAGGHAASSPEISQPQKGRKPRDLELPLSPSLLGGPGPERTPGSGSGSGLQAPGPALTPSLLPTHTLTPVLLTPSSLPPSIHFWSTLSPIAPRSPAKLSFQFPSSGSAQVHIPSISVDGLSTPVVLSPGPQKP
The essentials: as §1

The target of a further assay is T3, GABPA (Homo sapiens, UniProt Q06546 1-454).
T3 sequence: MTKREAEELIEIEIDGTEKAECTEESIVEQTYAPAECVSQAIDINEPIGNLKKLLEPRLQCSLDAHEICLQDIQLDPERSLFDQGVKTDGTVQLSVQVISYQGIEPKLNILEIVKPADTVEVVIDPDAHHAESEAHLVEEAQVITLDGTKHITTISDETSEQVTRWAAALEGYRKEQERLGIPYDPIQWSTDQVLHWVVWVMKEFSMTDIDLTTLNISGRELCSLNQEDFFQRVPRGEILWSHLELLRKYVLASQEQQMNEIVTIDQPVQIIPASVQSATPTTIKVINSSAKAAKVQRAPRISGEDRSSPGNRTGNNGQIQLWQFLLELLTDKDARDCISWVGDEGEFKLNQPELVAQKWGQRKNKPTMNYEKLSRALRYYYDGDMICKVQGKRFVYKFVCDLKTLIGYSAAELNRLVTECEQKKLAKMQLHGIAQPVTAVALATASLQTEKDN
In short, it runs like this:
as §1

In a further assay the target is T4, ERG (Homo sapiens, UniProt P11308 1-479).
T4 sequence: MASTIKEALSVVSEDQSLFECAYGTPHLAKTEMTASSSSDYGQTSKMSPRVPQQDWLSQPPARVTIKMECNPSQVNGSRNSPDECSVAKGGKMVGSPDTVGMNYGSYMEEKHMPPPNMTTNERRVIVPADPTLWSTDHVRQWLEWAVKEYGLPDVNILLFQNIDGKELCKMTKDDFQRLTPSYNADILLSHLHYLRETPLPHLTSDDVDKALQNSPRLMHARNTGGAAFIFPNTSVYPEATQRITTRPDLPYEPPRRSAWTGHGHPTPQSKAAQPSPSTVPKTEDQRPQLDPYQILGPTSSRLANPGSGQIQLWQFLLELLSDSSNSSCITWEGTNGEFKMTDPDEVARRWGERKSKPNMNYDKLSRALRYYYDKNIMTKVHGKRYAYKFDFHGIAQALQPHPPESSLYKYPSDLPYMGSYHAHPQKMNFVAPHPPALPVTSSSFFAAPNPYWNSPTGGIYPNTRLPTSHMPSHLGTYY
In short, it runs like this: as §1

A further assay concerns the target ELF1 (Homo sapiens, UniProt P32519 1-619). The essentials:
as §1

The target of another assay is T5, EHF (Homo sapiens, UniProt Q9NZC4 1-300).
T5 sequence: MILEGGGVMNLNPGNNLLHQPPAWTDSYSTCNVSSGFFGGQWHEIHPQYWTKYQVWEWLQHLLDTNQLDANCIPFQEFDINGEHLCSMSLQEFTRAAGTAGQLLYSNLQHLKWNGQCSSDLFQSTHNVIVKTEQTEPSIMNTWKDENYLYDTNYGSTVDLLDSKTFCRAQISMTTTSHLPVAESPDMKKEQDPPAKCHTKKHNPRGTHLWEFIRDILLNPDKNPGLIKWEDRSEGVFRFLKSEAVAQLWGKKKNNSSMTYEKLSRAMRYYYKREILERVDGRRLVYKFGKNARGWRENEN
The essentials: as §1

The target in another assay is SPI1 (Homo sapiens, UniProt P17947 1-270). The essentials: as §1
A further assay concerns the target SPIB (Homo sapiens, UniProt Q01892 1-262). In short, it runs like this:
as §1

The next assay addresses T6, ELK3 (Homo sapiens, UniProt P41970 1-407).
T6 sequence: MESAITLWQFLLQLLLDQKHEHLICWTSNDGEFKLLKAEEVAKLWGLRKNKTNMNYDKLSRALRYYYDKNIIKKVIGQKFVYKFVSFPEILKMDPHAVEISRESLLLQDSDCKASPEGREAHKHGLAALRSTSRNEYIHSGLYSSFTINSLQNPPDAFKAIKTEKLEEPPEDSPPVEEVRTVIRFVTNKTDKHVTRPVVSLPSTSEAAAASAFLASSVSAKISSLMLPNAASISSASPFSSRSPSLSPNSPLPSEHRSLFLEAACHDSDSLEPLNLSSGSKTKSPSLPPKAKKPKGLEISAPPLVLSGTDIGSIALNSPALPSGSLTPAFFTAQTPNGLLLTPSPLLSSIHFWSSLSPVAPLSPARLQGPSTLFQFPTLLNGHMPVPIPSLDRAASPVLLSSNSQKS
The essentials: as §1

ELF1, sequence (P32519 whole entry): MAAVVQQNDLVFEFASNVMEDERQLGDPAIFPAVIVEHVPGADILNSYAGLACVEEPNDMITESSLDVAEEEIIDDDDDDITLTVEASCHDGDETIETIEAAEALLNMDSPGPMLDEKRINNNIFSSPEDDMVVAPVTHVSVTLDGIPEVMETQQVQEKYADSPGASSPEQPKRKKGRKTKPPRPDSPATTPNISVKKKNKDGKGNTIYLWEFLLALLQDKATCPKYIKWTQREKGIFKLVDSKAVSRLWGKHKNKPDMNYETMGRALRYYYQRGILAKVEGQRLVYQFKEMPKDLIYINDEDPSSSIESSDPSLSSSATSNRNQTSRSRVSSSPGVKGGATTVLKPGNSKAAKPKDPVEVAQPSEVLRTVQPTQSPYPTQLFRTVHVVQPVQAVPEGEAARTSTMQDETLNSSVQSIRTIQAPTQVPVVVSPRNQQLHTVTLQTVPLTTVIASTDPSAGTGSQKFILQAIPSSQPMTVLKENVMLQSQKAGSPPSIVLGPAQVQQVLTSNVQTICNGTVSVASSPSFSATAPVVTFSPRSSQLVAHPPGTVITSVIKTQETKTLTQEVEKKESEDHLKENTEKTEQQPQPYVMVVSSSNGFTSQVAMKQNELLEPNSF
SPIB, sequence (Q01892 whole entry): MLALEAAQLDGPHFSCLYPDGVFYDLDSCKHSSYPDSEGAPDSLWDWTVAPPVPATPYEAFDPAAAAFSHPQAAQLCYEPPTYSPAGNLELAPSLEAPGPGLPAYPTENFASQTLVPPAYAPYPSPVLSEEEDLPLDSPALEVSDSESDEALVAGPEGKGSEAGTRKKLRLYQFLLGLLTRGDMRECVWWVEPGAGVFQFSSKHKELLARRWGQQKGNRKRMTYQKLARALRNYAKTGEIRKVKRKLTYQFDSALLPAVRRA

With TCCTAA, the binding signal in the assay with FLI1 is 1.63 fold enrichment (6-mer frequency, TF over GST control); in the assay with ELK1 it was 1.34 fold enrichment (6-mer frequency, TF over GST control); with GABPA, 1.41 fold enrichment (6-mer frequency, TF over GST control); in the assay with ERG it was 1.58 fold enrichment (6-mer frequency, TF over GST control); with ELF1, 1.49 fold enrichment (6-mer frequency, TF over GST control); in the assay with EHF, 1.27 fold enrichment (6-mer frequency, TF over GST control). The binding signal in the assay with SPI1 was 1.43 fold enrichment (6-mer frequency, TF over GST control); in the assay with SPIB, 1.49 fold enrichment (6-mer frequency, TF over GST control); with ELK3 it was 1.43 fold enrichment (6-mer frequency, TF over GST control).

On to CTCTGT, for which the binding signal is 1.5 fold enrichment (6-mer frequency, TF over GST control) with FLI1; 1.39 fold enrichment (6-mer frequency, TF over GST control) with ELK1; 1.33 fold enrichment (6-mer frequency, TF over GST control) with GABPA; 1.29 fold enrichment (6-mer frequency, TF over GST control) in the assay with ERG; 1.5 fold enrichment (6-mer frequency, TF over GST control) with ELF1; 1.44 fold enrichment (6-mer frequency, TF over GST control) with EHF. Further, the binding signal with SPI1 was 1.34 fold enrichment (6-mer frequency, TF over GST control); with SPIB it was 1.36 fold enrichment (6-mer frequency, TF over GST control); in the assay with ELK3, 1.19 fold enrichment (6-mer frequency, TF over GST control).

Regarding TTTTGT, the binding signal was 1.35 fold enrichment (6-mer frequency, TF over GST control) with FLI1; 1.18 fold enrichment (6-mer frequency, TF over GST control) with ELK1; 1.36 fold enrichment (6-mer frequency, TF over GST control) in the assay with GABPA; 1.39 fold enrichment (6-mer frequency, TF over GST control) with ERG; 1.33 fold enrichment (6-mer frequency, TF over GST control) with ELF1; 1.33 fold enrichment (6-mer frequency, TF over GST control) with EHF. For the same sequence, the binding signal with SPI1 was 1.43 fold enrichment (6-mer frequency, TF over GST control); with SPIB, 1.37 fold enrichment (6-mer frequency, TF over GST control); with ELK3, 1.27 fold enrichment (6-mer frequency, TF over GST control).

Turning to ATTACC, the binding signal was 1.22 fold enrichment (6-mer frequency, TF over GST control) in the assay with FLI1; 1.13 fold enrichment (6-mer frequency, TF over GST control) with ELK1; 1.16 fold enrichment (6-mer frequency, TF over GST control) with GABPA; 1.26 fold enrichment (6-mer frequency, TF over GST control) with ERG; 1.23 fold enrichment (6-mer frequency, TF over GST control) with ELF1; 1.4 fold enrichment (6-mer frequency, TF over GST control) with EHF. Further, the binding signal with SPI1 was 1.16 fold enrichment (6-mer frequency, TF over GST control); with SPIB, 1.36 fold enrichment (6-mer frequency, TF over GST control); with ELK3 it was 1.26 fold enrichment (6-mer frequency, TF over GST control).

Consider AATGAC, for which the binding signal was 1.36 fold enrichment (6-mer frequency, TF over GST control) in the assay with FLI1; 1.52 fold enrichment (6-mer frequency, TF over GST control) with ELK1; 1.43 fold enrichment (6-mer frequency, TF over GST control) in the assay with GABPA; 1.42 fold enrichment (6-mer frequency, TF over GST control) with ERG; 1.36 fold enrichment (6-mer frequency, TF over GST control) with ELF1; 1.35 fold enrichment (6-mer frequency, TF over GST control) with EHF. Besides, the binding signal with SPI1 is 1.36 fold enrichment (6-mer frequency, TF over GST control); with SPIB, 1.39 fold enrichment (6-mer frequency, TF over GST control); with ELK3, 1.44 fold enrichment (6-mer frequency, TF over GST control).

Take ACGTCC: the binding signal was 1.59 fold enrichment (6-mer frequency, TF over GST control) in the assay with FLI1; 1.58 fold enrichment (6-mer frequency, TF over GST control) with ELK1; 1.61 fold enrichment (6-mer frequency, TF over GST control) with GABPA; 1.67 fold enrichment (6-mer frequency, TF over GST control) with ERG; 1.55 fold enrichment (6-mer frequency, TF over GST control) in the assay with ELF1; 1.63 fold enrichment (6-mer frequency, TF over GST control) in the assay with EHF. The binding signal in the assay with SPI1 was 1.49 fold enrichment (6-mer frequency, TF over GST control); with SPIB it was 1.72 fold enrichment (6-mer frequency, TF over GST control); in the assay with ELK3, 1.85 fold enrichment (6-mer frequency, TF over GST control).

On to CATCTT, for which the binding signal is 1.18 fold enrichment (6-mer frequency, TF over GST control) in the assay with FLI1; 1.27 fold enrichment (6-mer frequency, TF over GST control) with ELK1; 1.17 fold enrichment (6-mer frequency, TF over GST control) with GABPA; 1.27 fold enrichment (6-mer frequency, TF over GST control) with ERG; 1.25 fold enrichment (6-mer frequency, TF over GST control) with ELF1; 1.2 fold enrichment (6-mer frequency, TF over GST control) in the assay with EHF. The binding signal with SPI1 was 1.21 fold enrichment (6-mer frequency, TF over GST control); in the assay with SPIB it was 1.21 fold enrichment (6-mer frequency, TF over GST control); in the assay with ELK3, 1.29 fold enrichment (6-mer frequency, TF over GST control).
